Source: PubChem BioAssay (EPA / NIEHS)
Records with an inconclusive call do not appear. Activity calls are given as the source filed them. How the source made its calls: active means hit-call score of the fitted dose curve at least 0.9, where 1 is the maximum; inconclusive means response in the unintended direction; inactive means score below 0.9.

Assay: Tanguay_ZF_120hpf_CFIN_legacy: (Legacy) Oregon State University Tanguay Lab 120 Hour Post-fertilization zebrafish Assay for Caudal Fin Malformation (AID 2283649)
Method: Tanguay_ZF_120hpf_legacy is a whole embryo, multiplexed endpoint assay using zebrafish larvae exposed for 120 hours post fertilization on a 96-well plate.Tanguay_ZF_120hpf_CFIN_legacy is one of one assay component(s) measured or calculated from the Tanguay_ZF_120hpf_legacy assay. It is designed to make measurements of zebrafish development as detected with brightfield microscopy of developing zebrafish embryos.Data from the assay component Tanguay_ZF_120hpf_CFIN_legacy was analyzed into 1 assay endpoints. This assay endpoint, Tanguay_ZF_120hpf_CFIN_legacy, was analyzed in the positive analysis fitting direction relative to DMSO as the negative control and baseline of activity. Using a type of morphology reporter, gain-of-signal activity can be used to understand changes in developmentals as they relate to the whole embryo. To generalize the intended target to other relatable targets, this assay endpoint is annotated to the zebrafish development intended target family, where the subfamily is caudal fin morphogenesis.
Zebrafish husbandry: Tropical 5D wild-type adult zebrafish were housed in at an approximate density of 1000 per 100 gallon tank at the Sinnhuber Aquatic Research Laboratory, Oregon State University, Corvallis, OR. Each tank was kept at standard laboratory conditions of 28C on a 14-h light/10-h dark photoperiod in fish water consisting of reverse osmosis water supplemented with a commercially available salt (Instant Ocean). Spawning funnels were placed into the tanks the night prior, and embryos were collected and staged. To increase bioavailability, the chorion was enzymatically removed using pronase (63.6mg/ml, >/= 3.5U/mg, Sigma-Aldrich: P5147) at 4 hours post fertilization (hpf) using a custom automated dechorionator.Chemical exposures: Six hpf dechorionated embryos were placed 1 embryo per well in a 96-well plate prefilled with 90 ul of EM using automated embryo placement systems (AEPS). Ten microliters of each row of dilution plate 2 was added to 2 exposure plates. The final DMSO concentration used was 0.64% (vol/vol). Thirty-two embryos were also exposed to 5uM trimethyltin chloride (positive control). Plates were sealed to prevent evaporation and foil covered to reduce light exposure and kept in a 28C incubator. Embryos were statically exposed until 120 hpf. At 24 hpf, embryos were assessed for photomotor response using a custom photomotor response analysis tool (PRAT) and for developmental toxicity endpoints (MO24: mortality at 24 hpf, DP: developmental progression, SM: spontaneous movement, and NC: notochord distortion). At 120 hpf, locomotor activity was measured using Viewpoint Zebralab and assessed for 18 endpoints. Zebrafish acquisition and analysis program (ZAAP), a custom program designed to inventory, acquire, and manage zebrafish data, was used to collect developmental endpoints as either present or absent (i.e., binary responses were recorded). If mortality occurred for an embryo (at either 24 or 120 hpf), the non-mortality endpoints were not measured.
In the case of O=C(N[C@@H](c1ccccc1)[C@@H]1CCCCN1)c1cccc(C(F)(F)F)c1Cl, the outcome is reported as “inactive”.
With O=C1O[C@H]([C@H](O)CO)C(O)=C1O the outcome was “inactive”.
For C/C=C/c1ccc(OC)cc1, the outcome was “inactive”.
With O=C(O)CC(O)(CC(=O)O)C(=O)O the outcome was “inactive”.
In the case of CCCCC(CC)COP(=O)(OCC(CC)CCCC)OCC(CC)CCCC (stereo not given), the outcome is reported as “inactive”.
In the case of CCCC(=O)O, the outcome is reported as “inactive”.
For N[C@@H](Cc1c[nH]c2ccccc12)C(=O)O, the outcome was “inactive”.
With CCCCC(CC)COC(=O)CCCCCCCC(=O)OCC(CC)CCCC (stereo not given) the outcome was “inactive”.
With S=c1[nH]c2ccccc2s1 the AC50 was 31.9 µM (active).
With CC(C)(C)c1ccccc1 the outcome was “inactive”.
For CO[C@@H]1COCC[C@@H]1N[C@@H]1CC[C@@](C(=O)N2CCc3ncc(C(F)(F)F)cc3C2)(C(C)C)C1, the outcome was “inactive”.
In the case of CS(=O)(=O)c1ccc([C@@H](C[C@H]2CCC(=O)C2)C(=O)Nc2cnccn2)cc1Cl, the outcome is reported as “inactive”.
For Oc1ccccc1O, the outcome was “inactive”.
With CCCCC(CC)CO (stereo not given) the outcome was “inactive”.
For COC(=O)[C@H]1[C@H]2C[C@@H]3c4[nH]c5cc(OC)ccc5c4CCN3C[C@H]2C[C@@H](OC(=O)c2cc(OC)c(OC)c(OC)c2)[C@@H]1OC, the outcome was “inactive”.
In the case of COC(=O)CCC(=O)OC, the outcome is reported as “inactive”.
For OCC(CO)n1cnc(-c2ccc(F)cc2)c1-c1ccnc(Oc2ccccc2)n1, the outcome was “inactive”.
In the case of COc1ccc(OC(F)(F)F)cc1CN[C@H]1CCCN[C@H]1c1ccccc1, the outcome is reported as “inactive”.
With Nc1nc(Cl)nc2c1ncn2[C@H]1C[C@H](O)[C@@H](CO)O1 the outcome was “inactive”.
With CC(C)c1cccc(C(C)C)c1NC(=O)NS(=O)(=O)c1cc(C(C)(C)O)co1 the outcome was “inactive”.
In the case of O=[Si]=O, the outcome is reported as “inactive”.
For CC(C)COC(=O)CCCCC(=O)OCC(C)C, the outcome was “inactive”.
In the case of O=C1CCCCC1, the outcome is reported as “inactive”.
With c1ccc2occc2c1 the outcome was “inactive”.
In the case of CCCCCCC(CCCCCCCCCCC(=O)OCC(COC(C)=O)OC(C)=O)OC(C)=O (stereo not given), the outcome is reported as “inactive”.
For Cc1ccc(C(C)(C)C)c(O)c1, the outcome was “inactive”.
For C/C=C/C=C/C(=O)O, the outcome was “inactive”.
With CC(COCC(C)OC(=O)c1ccccc1)OC(=O)c1ccccc1 (stereo not given) the outcome was “inactive”.
For CCCCCCCCCC[N+](C)(C)[O-], the outcome was “inactive”.
In the case of CCc1nc(N)nc(N)c1-c1ccc(Cl)cc1, the outcome is reported as “inactive”.
For CCC(C)N(C)C(=O)c1cc2ccccc2c(-c2ccccc2Cl)n1 (stereo not given), the outcome was “inactive”.
In the case of NC1CCCCC1, the outcome is reported as “inactive”.
With O=C1c2c(O)cccc2Cc2cccc(O)c21 the outcome was “inactive”.
With O=C1NC(=O)C(c2ccccc2)(c2ccccc2)N1 the outcome was “inactive”.
In the case of CCc1cc(C2=C(C(=O)O)N(c3ccccc3C(F)(F)F)S(=O)(=O)c3ccccc32)cc2c1OCO2, the outcome is reported as “inactive”.
In the case of CN(C)CCCN(C)CCCN(C)C, the outcome is reported as “inactive”.
In the case of CCCCCCCCCCCCCCOS(=O)(=O)O, the AC50 is reported as 46.9 µM (active).
In the case of CCCC[C@H]1CN(CC2CCOCC2)C(=O)OC12CCN(C1(C)CCN(C(=O)c3c(C)ncnc3C)CC1)CC2, the outcome is reported as “inactive”.
In the case of CC(=O)CC(c1ccccc1)c1c(O)c2ccccc2oc1=O (stereo not given), the outcome is reported as “inactive”.
With Cc1cc(Cc2ccc(N)c(C)c2)ccc1N the outcome was “inactive”.
